Reference: PubChem BioAssay (Tox21)
Records with an inconclusive call do not appear. Activity calls are given as the source filed them. Unless noted, calls follow the shape of the dose curve; as a rule, active = well fitted curve in the direction sought with a large enough effect in the repeat runs; inconclusive = weak or mixed curves; inactive = no such curve, though single readings can be large; an effect the other way counts as inactive or inconclusive.

Tests used:
[1] = target: Estrogen receptor beta (Homo sapiens) (UniProt Q92731); test: qHTS assay to identify small molecule agonists of the estrogen receptor beta (ER-beta) signaling pathway (AID 1259377; active = well fitted activation curve with a large enough effect in the signal ratio in the repeat runs, not every such curve was filed as active; the % refers to the signal ratio)
Estrogen receptor beta (Homo sapiens), sequence (Q92731 whole entry, looked up): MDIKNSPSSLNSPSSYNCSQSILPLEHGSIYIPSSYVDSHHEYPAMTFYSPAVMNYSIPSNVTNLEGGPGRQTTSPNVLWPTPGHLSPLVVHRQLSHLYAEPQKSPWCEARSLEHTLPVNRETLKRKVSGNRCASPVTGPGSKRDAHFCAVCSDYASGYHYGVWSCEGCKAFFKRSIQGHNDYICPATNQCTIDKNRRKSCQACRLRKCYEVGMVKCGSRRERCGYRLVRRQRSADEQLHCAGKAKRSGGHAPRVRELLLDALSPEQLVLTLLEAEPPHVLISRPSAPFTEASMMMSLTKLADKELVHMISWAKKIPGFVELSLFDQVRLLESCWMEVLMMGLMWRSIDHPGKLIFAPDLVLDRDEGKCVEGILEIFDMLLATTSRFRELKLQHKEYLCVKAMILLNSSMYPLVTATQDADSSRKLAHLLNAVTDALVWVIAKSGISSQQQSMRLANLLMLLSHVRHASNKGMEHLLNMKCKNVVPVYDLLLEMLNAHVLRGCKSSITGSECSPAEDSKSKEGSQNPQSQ
Method in brief: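 A UAS-controlled beta-lactamase reporter in ER-beta-UAS-bla HEK293T cells reports receptor activation. Compounds act for 16 hr at 37C in 2% charcoal-stripped serum, and a FRET substrate is read by fluorescence after 2 hours.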

[2] = qHTS assay to identify small molecule agonists of the androgen receptor (AR) signaling pathway in the presence of an antagonist - cell viability counter screen (AID 1259379);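 also: MDA-kb2 human breast cancer cells carrying an MMTV luciferase reporter; series mostly up to about 92 µM; nearly all actives have a fitted effect of over 25% in size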
Method in brief: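 Seed MDA-kb2 at 3,000 cells/well; incubate 5 hr, 37C, 0% CO2. Add nilutamide to 3.0uM final, then pin compounds at 15 concentrations. Incubate 16 hr. Add CellTiter-Fluor at 15 hr, read fluorescence after 1 hr.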

[3] = qHTS assay to identify small molecule agonists of the estrogen receptor beta (ER-beta) signaling pathway - cell viability counter screen (AID 1259380); also: nearly all actives have a fitted effect of over 30% in size
Method in brief: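 CellTiter-Glo read, 30 min RT, same wells as bla assay; cells ER-beta-UAS-bla HEK293T; 16 hr compound, 37C; medium 2% charcoal-stripped FBS.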

[4] = qHTS assay to identify small molecule antagonists of the estrogen receptor beta (ER-beta) signaling pathway - cell viability counter screen (AID 1259382); also: series mostly up to about 92 µM; nearly all actives have a fitted effect of over 55% in size
Method in brief: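 In this multiplexed counter screen, cells were seeded at 2,000 per well in medium with 2% charcoal-stripped FBS and incubated 6 hr before compound and 1nM final E2 were added. Sixteen hours later, ATP-based luminescence reported viability.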

[5] = qHTS assay to identify small molecule agonists of the estrogen receptor alpha (ER-alpha) signaling pathway in the presence of an antagonist - cell viability counter screen (AID 1259386);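 also: series mostly up to about 92 µM; cells exposed to compounds for 22 h at 37 °C before the viability read; nearly all actives have a fitted effect of over 30% in size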
Method in brief: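 Viability counter screen using VM7Luc4E2 (full-length ER-alpha, four ERE-luciferase). The cells were treated with compounds alongside ICI-182,780 10.0nM for 22hr, and live-cell protease fluorescence was quantified with CellTiter-Fluor.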

[6] = target: Progesterone receptor (Homo sapiens) (UniProt P06401); test: qHTS assay to identify small molecule agonists of the progesterone receptor (PR) signaling pathway (AID 1346784; calls by dose curve; also: nearly all actives have a fitted effect of over 30% in size; also: potency is read from the fitted curve at half-maximal effect)
Progesterone receptor (Homo sapiens), sequence (P06401 whole entry, looked up): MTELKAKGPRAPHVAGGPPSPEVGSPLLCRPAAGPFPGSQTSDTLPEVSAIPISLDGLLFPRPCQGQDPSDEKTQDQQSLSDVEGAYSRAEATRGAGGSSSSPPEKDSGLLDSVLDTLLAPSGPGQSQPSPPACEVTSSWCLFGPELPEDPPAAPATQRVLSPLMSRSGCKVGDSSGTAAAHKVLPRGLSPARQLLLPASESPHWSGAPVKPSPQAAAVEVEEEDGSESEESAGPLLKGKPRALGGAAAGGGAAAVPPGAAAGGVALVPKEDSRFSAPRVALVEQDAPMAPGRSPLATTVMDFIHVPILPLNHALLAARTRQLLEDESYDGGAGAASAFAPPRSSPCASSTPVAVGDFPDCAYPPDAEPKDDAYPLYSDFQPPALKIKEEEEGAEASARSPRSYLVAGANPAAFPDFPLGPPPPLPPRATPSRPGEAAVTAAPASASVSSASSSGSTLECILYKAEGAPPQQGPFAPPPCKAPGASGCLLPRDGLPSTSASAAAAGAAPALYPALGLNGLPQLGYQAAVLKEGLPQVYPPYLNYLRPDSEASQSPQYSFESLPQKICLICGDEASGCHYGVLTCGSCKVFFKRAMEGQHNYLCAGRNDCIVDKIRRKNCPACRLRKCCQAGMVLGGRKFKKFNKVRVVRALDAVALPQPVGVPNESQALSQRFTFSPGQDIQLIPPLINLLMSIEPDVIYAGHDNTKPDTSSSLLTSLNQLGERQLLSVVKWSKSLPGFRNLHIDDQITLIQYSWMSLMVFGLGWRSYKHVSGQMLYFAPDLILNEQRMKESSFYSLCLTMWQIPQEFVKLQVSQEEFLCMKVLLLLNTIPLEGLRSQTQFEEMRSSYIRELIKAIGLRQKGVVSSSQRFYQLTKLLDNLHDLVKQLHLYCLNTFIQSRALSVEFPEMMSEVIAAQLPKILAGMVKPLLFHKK
Method in brief: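 Agonist mode, quantitative HTS format in a HEK 293T line expressing a UAS-controlled beta-lactamase reporter; 16 hr compound exposure at 37C in 2% charcoal-stripped FBS, then LiveBLAzer B/G FRET fluorescence.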

[7] = qHTS assay to identify small molecule antagonists of the progesterone receptor (PR) signaling pathway - cell viability counter screen (AID 1346798); also: series mostly up to about 92 µM; nearly all actives have a fitted effect of over 50% in size
Method in brief: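 Same-well multiplex: after 16 hr at 37C with compound and R5020 stimulation, HEK293T cells carrying a UAS-bla reporter received LiveBLAzer substrate (2 hr RT), then CellTiter-Glo (30 min RT) for luminescent viability.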

[8] = qHTS assay to identify small molecule agonists of the progesterone receptor (PR) signaling pathway - cell viability counter screen (AID 1346799; calls by dose curve; also: nearly all actives have a fitted effect of over 45% in size)
Method in brief: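 Counter screen for cytotoxicity: compound-treated PR-UAS-bla HEK293T cells (16 hr, 37C, 5% CO2) were assayed with CellTiter-Glo, luminescence measured after 30 min at room temperature.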

[9] = qHTS assay to identify small molecule antagonists of the TGF-beta/Smad signaling pathway - cell viability counter screen (AID 1346824); also: nearly all actives have a fitted effect of over 50% in size
Method in brief: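 SBE-bla HEK 293T cells were plated overnight at 37 C, then given compounds in DMSO plus TGF-beta1 (added as 0.25 ng/mL solution) for 5 hr. After the bla read, CellTiter-Glo was added to the same wells and luminescence read after 30 min at room temperature.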

[10] = qHTS assay to identify small molecule agonists of the TGF-beta/Smad signaling pathway - cell viability counter screen (AID 1346829); also: top concentration of the series differs between compounds; nearly all actives have a fitted effect of over 45% in size
Method in brief: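 Cytotoxicity counter screen: CellTiter-Glo luminescence (30 min, room temperature) measured in the SBE-bla HEK 293T reporter wells after 5 hr compound treatment at 37 C and the 2 hr substrate step.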

[11] = target: Thyrotropin-releasing hormone receptor (Homo sapiens) (UniProt P34981); test: qHTS assay to identify small molecule agonists of the thyrotropin-releasing hormone receptor (TRHR) signaling pathway (AID 1346891; calls by dose curve;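 also: HEK293 cells expressing TRHR with calcium dye readout; series mostly up to about 58 µM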)
Thyrotropin-releasing hormone receptor (Homo sapiens), sequence (P34981 whole entry, looked up): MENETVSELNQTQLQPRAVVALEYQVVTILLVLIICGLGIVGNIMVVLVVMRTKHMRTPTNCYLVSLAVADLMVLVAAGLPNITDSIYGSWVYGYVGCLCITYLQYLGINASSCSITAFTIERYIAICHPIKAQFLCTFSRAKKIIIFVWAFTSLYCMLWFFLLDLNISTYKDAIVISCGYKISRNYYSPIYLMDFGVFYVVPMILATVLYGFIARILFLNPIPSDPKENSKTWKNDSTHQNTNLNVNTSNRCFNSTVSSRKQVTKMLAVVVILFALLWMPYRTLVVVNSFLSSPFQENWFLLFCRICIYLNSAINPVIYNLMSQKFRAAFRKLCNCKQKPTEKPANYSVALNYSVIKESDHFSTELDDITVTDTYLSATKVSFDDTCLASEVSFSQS
Method in brief: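 Agonist-mode calcium mobilisation screen: TRHR-transfected HEK293 cells cultured overnight (18 h), dye-loaded for 2 h at 37 °C, exposed to compounds, and monitored by fluorescence for 3 min.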

[12] = Human pregnane X receptor (PXR) small molecule agonists, qHTS cell viability counter screen (AID 1346977); also: nearly all actives have a fitted effect of over 50% in size; also: potency is read from the fitted curve at half-maximal effect
Method in brief: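 Measures live-cell protease fluorescence (CellTiter-Fluor) in PXR-Luc HepG2 cells treated 24hr with compounds at 37C. Cells had 5hr to attach before pin transfer of DMSO solutions.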

[13] = target: Estrogen receptor (Homo sapiens) (UniProt P03372); test: qHTS assay to identify small molecule agonists of the estrogen receptor alpha (ER-alpha) signaling pathway in the presence of an antagonist (AID 1259383; calls by dose curve; also: top concentration of the series differs between compounds; nearly all actives have a fitted effect of over 15% in size)
Estrogen receptor (Homo sapiens), sequence (P03372 whole entry, looked up): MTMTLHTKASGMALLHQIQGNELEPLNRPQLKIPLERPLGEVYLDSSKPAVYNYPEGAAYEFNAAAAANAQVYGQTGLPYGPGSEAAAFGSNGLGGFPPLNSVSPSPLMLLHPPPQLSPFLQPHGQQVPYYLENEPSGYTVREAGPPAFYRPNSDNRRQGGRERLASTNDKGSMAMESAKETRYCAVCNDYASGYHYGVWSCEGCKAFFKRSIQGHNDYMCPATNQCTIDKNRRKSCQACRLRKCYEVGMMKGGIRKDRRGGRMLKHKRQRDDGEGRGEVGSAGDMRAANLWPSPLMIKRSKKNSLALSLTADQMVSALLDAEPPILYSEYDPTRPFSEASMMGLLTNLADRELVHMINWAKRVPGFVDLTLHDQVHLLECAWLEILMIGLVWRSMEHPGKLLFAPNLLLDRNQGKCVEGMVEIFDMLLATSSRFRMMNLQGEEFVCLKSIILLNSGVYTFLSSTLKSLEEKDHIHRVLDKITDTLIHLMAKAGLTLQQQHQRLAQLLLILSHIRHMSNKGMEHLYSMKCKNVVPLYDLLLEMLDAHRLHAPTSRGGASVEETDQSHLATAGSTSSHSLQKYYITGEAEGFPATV
Method in brief: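 Stably transfected VM7Luc4E2 reporter cells, kept 5 days in charcoal-stripped serum, received ICI-182,780 at 10.0nM final before compound addition. Following 22hr incubation at 37C and 5% CO2, luciferase signal was read by luminescence.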

[14] = qHTS assay to identify small molecule agonists or antagonists of the thyroid stimulating hormone receptor (TSHR) signaling pathway - wild type cell line counter screen (AID 1259384; calls by dose curve)
Method in brief: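 Wild-type HEK293 cells were plated 18 h at 37 C/5% CO2, pin-dosed with compound plus Ro20-1724 medium, held 30 min at room temperature, then given cAMP-d2 and anti-cAMP-cryptate; fluorescence was read after 1 h. Fifteen concentrations, triplicate.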

[15] = target: Thyrotropin receptor (Homo sapiens) (UniProt P16473); test: qHTS assay to identify small molecule antagonists of the thyroid stimulating hormone receptor (TSHR) signaling pathway (AID 1259385; calls by dose curve; also: nearly all actives have a fitted effect of over 20% in size)
Thyrotropin receptor (Homo sapiens), sequence (P16473 whole entry, looked up): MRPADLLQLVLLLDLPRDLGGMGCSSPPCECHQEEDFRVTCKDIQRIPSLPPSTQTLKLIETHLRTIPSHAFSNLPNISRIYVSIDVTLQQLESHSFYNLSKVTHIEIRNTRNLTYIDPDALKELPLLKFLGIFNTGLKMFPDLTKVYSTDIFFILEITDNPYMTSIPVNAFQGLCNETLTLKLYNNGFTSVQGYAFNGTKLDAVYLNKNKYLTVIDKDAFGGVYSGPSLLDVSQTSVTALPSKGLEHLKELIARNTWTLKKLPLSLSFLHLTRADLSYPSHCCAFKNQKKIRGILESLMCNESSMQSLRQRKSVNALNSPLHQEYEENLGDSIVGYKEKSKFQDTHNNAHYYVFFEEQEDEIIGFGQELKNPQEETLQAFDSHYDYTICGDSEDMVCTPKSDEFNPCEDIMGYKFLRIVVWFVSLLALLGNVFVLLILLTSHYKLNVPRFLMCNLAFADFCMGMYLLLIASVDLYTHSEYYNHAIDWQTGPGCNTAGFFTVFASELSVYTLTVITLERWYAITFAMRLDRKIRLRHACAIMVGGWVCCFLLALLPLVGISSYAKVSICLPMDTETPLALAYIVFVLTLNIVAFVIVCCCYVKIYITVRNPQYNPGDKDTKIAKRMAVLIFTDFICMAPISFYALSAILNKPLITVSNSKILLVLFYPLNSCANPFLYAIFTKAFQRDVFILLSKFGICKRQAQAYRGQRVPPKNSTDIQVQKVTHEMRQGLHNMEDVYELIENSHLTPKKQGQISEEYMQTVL
Method in brief: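 TSHR-HEK293 cells were plated and held 18 h at 37C/5% CO2, then given compound plus Ro20-1724 and stimulated with TSH at 1.5 ng/mL final. After 30 min at room temperature, cAMP was detected with cAMP-d2/anti-cAMP-cryptate (1 h) by fluorescence.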

[16] = target: Progesterone receptor (Homo sapiens) (UniProt P06401); test: qHTS assay to identify small molecule antagonists of the progesterone receptor (PR) signaling pathway (AID 1346795; active = well fitted inhibition curve with a large enough effect in the signal ratio in the repeat runs, not every such curve was filed as active; the % refers to the signal ratio)
Method in brief: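 HEK293T PR-UAS-bla reporter cells in charcoal-stripped serum (2%) received compound after a 6 hr settling period, followed by R5020 agonist at 1 nM final; 16 hr incubation preceded the FRET substrate step and fluorescence measurement.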

[17] = qHTS assay to identify small molecule agonists of the TGF-beta/Smad signaling pathway (AID 1346859; active = well fitted activation curve with a large enough effect in the signal ratio in the repeat runs, not every such curve was filed as active; the % refers to the signal ratio; also: series mostly up to about 77 µM)
Method in brief: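 Smad-responsive beta-lactamase reporter cells (HEK 293T) received compounds from DMSO stocks after overnight attachment, were incubated 5 hr, then treated 2 hr with FRET substrate before dual-emission fluorescence measurement (405 nm excitation).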

[18] = target: Thyrotropin-releasing hormone receptor (Homo sapiens) (UniProt P34981); test: qHTS assay to identify small molecule antagonists of the thyrotropin-releasing hormone receptor (TRHR) signaling pathway (AID 1346877; active = well fitted inhibition curve with a large enough effect in the repeat runs, not every such curve was filed as active; also: series mostly up to about 51 µM)
Method in brief: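 Following an 18 h incubation at 37 °C and a 2 h calcium dye load, TRHR-HEK293 cells were exposed to compound (5 min, room temperature) and challenged with TRH, 1 nM final.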

[19] = target: Estrogen receptor beta (Homo sapiens) (UniProt Q92731); test: qHTS assay to identify small molecule antagonists of the estrogen receptor beta (ER-beta) signaling pathway (AID 1259378; active = well fitted inhibition curve with a large enough effect in the signal ratio in the repeat runs, not every such curve was filed as active; the % refers to the signal ratio)
Method in brief: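 ER-beta-UAS-bla HEK293T (GripTite) cells in 2% charcoal-stripped FBS medium were preincubated 6 hr at 37C, dosed with compound, then stimulated with 1 nM E2 (final) for 16 hr; beta-lactamase reporter read by B/G FRET fluorescence after 2 hr substrate loading.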

Measured: Potency

CN1CCN(c2cc3c(cc2F)c(=O)c(C(=O)O)cn3-c2ccc(F)cc2)CC1
active: [6] 29.8 µM
not listed: [13] | [14] | [15] | [16] | [17] | [18] | [19]
inactive: all other assays above

CCn1ccnc1CC1COc2ccccc2O1 (stereo not drawn)
not listed: [1] | [10] | [18] | [19]
inactive: all other assays above

CN(C)CCCSc1ccccc1NC(=O)/C=C/c1ccccc1
not listed: [1] | [8] | [18] | [19]
inactive: all other assays above

O=C(CCCN1CCC(O)(c2cccc(C(F)(F)F)c2)CC1)c1ccc(F)cc1
not listed: [1] | [3] | [4] | [8] | [13] | [15] | [16] | [19]
inactive: all other assays above

O=C1CCCN1C1CCCCC1
not listed: [1] | [7] | [19]
inactive: all other assays above

CC1(C)C(O)C(C)(C)C1O (stereo not drawn)
not listed: [1] | [6] | [11] | [14] | [16] | [18] | [19]
inactive: all other assays above

NS(=O)(=O)c1ccccc1Cl
not listed: [1] | [7] | [8] | [10] | [11] | [13] | [18] | [19]
inactive: all other assays above

COc1ccc(CCN(C)CCCC(C#N)(c2cc(OC)c(OC)c(OC)c2)C(C)C)cc1OC (stereo not drawn)
active: [12] 26.6 µM
inactive: [2] | [4] | [14] | [6] | [16] | [9] | [10] | [17] | [18] | [11]

CO[C@]12C[C@@H](COC(=O)c3cncc(Br)c3)CN(C)[C@@H]1Cc1cn(C)c3cccc2c13
not listed: [1] | [2] | [7] | [8] | [13] | [19]
inactive: all other assays above

C=C[Si](OC(=C)C)(OC(=C)C)OC(=C)C
not listed: [1] | [7]
inactive: all other assays above
